Among the data in PubChem BioAssay AID463173 (ICCB-Longwood Screening Facility, Harvard Medical School, 2010) are survival values, retold here.

Each structure is given as a SMILES string. The campaign covered roughly 52,000 compounds. About 4,300 (8.3%) were called active. The list comes from a sample in which actives are over-represented; it also holds similar structures and randomly drawn compounds. Values without a mark were called inactive. No stated cut-off is given here; in the data, active means survival mostly below about 52% (no sharp cut-off); inactive means mostly above about 56%.

The subject of the test is DeltatarO mutant. The test can be described thus: growth inhibition of S. aureus wild type versus tarO mutant, primary screen, teichoic acid synthesis inhibitors, RN4220, OD600 (AID 463173). To be noted: OD600, 18 h, active compounds read low, screened at 18.75 µg/mL (by protocol).
`COc1cc(S(=O)(=O)N2CCN(C)CC2)c(C)cc1C`: the survival is 78%.

In the case of `CC1CCN(S(=O)(=O)c2ccc(N3CCCCS3(=O)=O)cc2)CC1`, the survival is 71%.

Take `Cc1ccc(-c2noc(-c3ccc(NCC4CCCO4)c([N+](=O)[O-])c3)n2)cc1` (stereo unspecified): the survival is 74%.

As for `Cc1ccc(Cn2ccnc2SCC(=O)Nc2ccc3c(c2)OCO3)cc1`, the survival is 92%.

For `O=C(NCc1ccccc1Cl)c1cnc2sc(N3CCCCC3)nn2c1=O`, the survival was 76%.

In the case of `CC(C)CCNC(=O)c1ccc2c(c1)nc1n2CCCCC1`, the survival was 86%.

As for `CCOc1ccc(NC(=O)N2CCC(CN3CCc4ccccc4C3)CC2)cc1`, the survival is -1% (active).

With `COc1cccc(NC(=O)c2nnn(Cc3ccc(OC)c(Br)c3)c2N)c1`, the survival is 57%.

As for `CCOc1ccccc1NS(=O)(=O)c1c(C(=O)OC)sc2cccc(F)c12`, the survival is 20% (active).

As for `CCc1ccc2oc(-c3ccc(C)c(NC(=O)c4ccc(C#N)cc4F)c3)nc2c1`, the survival is 74%.

Consider `COc1ccc(C2CC(=O)c3cc(-c4nc(-c5cccc([N+](=O)[O-])c5)cs4)c(=O)n(-c4ccc(C)c(C)c4)c3C2)cc1` (stereo unspecified), for which the survival was 156%.

Take `Cc1ccc(-c2noc(-c3nnn(CC(=O)Nc4cc(Cl)ccc4C)c3N)n2)cc1`: the survival was 80%.

Regarding `Cc1nc(C)c(-c2ccc(SCC(=O)Nc3ccc(C)c(F)c3)nn2)s1`, the survival was 93%.

As for `Cc1ccc(C(=O)N2c3nc(-c4ccco4)nn3C3(CCCCC3)[C@@H]3CCCC[C@@H]32)cc1`, the survival is 59% (active).

As for `O=C(Cn1nc(-c2ccccc2)c2cnc3ccc(F)cc3c21)NC1CCCC1`, the survival is 102%.

Take `COC(=O)c1sccc1S(=O)(=O)N(CC(=O)Nc1c(C)cccc1C)c1ccc(C)c(C)c1`: the survival is 94%.

Turning to `Fc1cc(Br)ccc1Nc1c2c(nc3nc(-c4cccs4)nn13)CCCC2`, the survival is 8% (active).

Regarding `Cn1cc(S(=O)(=O)N2CCCCCC2)cc1C(=O)N1CCN(c2ccc(F)cc2)CC1`, the survival is 75%.

For `CCSc1ncc(Cl)c(C(=O)N2CCN(c3ccc(OC)cc3)CC2)n1`, the survival is 83%.

On to `Fc1ccccc1N1CCN(c2ncnc3onc(-c4cccc(Cl)c4)c23)CC1`, for which the survival is 53%.

Regarding `CCN(C(=O)Cn1c(SCC(=O)NCc2ccccc2)nc2ccccc21)c1cccc(C)c1`, the survival was 65%.

On to `COc1ccc(C(=O)NCC(c2cccnc2)N2CCc3ccccc32)cc1` (stereo unspecified), for which the survival was 46% (active).

As to `COc1ccc(OCc2ccc(-c3nc(C#N)c(NCc4ccccc4)o3)o2)cc1`, the survival was 78%.

Turning to `Cc1ccc(OCc2n[nH]c(=S)n2C2CCCCC2)cc1`, the survival is 99%.

Take `COC(=O)c1sc(-c2ccccc2)cc1NC(=O)Nc1ccccc1Cl`: the survival was 43%.

As for `COc1ccccc1OC(C)C(=O)Nc1c(C(=O)c2ccc(Cl)cc2)oc2ccccc12` (stereo unspecified), the survival is 81%.

On to `COc1ccccc1CNC(=O)c1ccc(CSc2nc3ccncc3n2Cc2ccccc2C)cc1`, for which the survival is 74%.

As to `COc1ccccc1C(=O)NCCn1cc(SCc2ccc(C)cc2)c2ccccc21`, the survival is 22% (active).

`Cc1cccc2c1-c1sc(C(=O)N(C)c3cccc(Cl)c3)cc1CO2`: the survival was 0% (active).

As to `CNCC(=O)NC(c1ccccc1)c1ccccc1`, the survival was 97%.

`CCOC(=O)Cn1c(=O)n(CC2CCCO2)c2nc(-c3ccccc3)nc(C(N)=O)c21` (stereo unspecified): the survival was 84%.

Turning to `CCOc1ccc(-c2cc(CCCC(=O)NCCc3cc(OC)c(OC)c(OC)c3)no2)cc1`, the survival is 43% (active).

`CC(=O)N1CCCc2cc(S(=O)(=O)N3CCC(C(=O)N(Cc4ccccc4)C(C)C)CC3)ccc21`: the survival is 76%.

Consider `COc1cc(NC(=O)c2cccc3c2C(=O)N(C2CCCCC2)C3)cc(OC)c1`, for which the survival was 90%.

For `CC(C)c1ccccc1NC(=O)CSc1nnc(COc2ccccc2Cl)o1`, the survival was 99%.

For the compound `CC1CCC(NC(=O)c2cc3c(Cl)nc4ccccc4c3s2)CC1` (stereo unspecified), the survival was 87%.

Take `Cc1ccc(N(C)S(=O)(=O)c2ccc(-c3coc(C)n3)cc2)cc1`: the survival is 75%.

For `CC(C)c1ccccc1NC(=O)c1cccs1`, the survival is 61%.

Turning to `Cc1ccc(C)c(NC(=O)Cn2cc(S(=O)(=O)c3ccc(F)cc3)c(=O)c3cc(F)ccc32)c1`, the survival was 87%.

Regarding `Cc1ccc(NC(=O)CSc2nc3c(sc4ccccc43)c(=O)n2CCCC(=O)NC2CCCC2)cc1C`, the survival is 87%.

Take `Cc1cccc(NC(=O)c2cc3c(C)nn(-c4ccccc4)c3s2)c1`: the survival is 6% (active).

For `CC(C)Oc1ccc(C(=O)N(Cc2ccc(N(C)C)cc2)C2CCS(=O)(=O)C2)cc1` (stereo unspecified), the survival was 54%.

For the compound `O=C(c1ccc(CSc2nc3ccncc3n2Cc2ccccc2)cc1)N1CCCCCC1`, the survival was 70%.

For `CC(C)c1ccc(NC(=O)CSC2=Nc3ccccc3C3=NC(CCC(=O)NC4CCCCC4)C(=O)N23)cc1` (stereo unspecified), the survival is 88%.

As for `CCSc1ncc(Cl)c(C(=O)Nc2sc3c(c2C(=O)NC)CCCC3)n1`, the survival is 82%.

With `COc1ccccc1Cn1c(CNS(=O)(=O)c2ccc3c(c2)CCCC3)nc2cccnc21`, the survival was 96%.

Turning to `Cc1cc(C)cc(N2C(=O)CS(=O)(=O)C23C(=O)N(Cc2ccccc2)c2ccccc23)c1` (stereo unspecified), the survival was 82%.

With `COc1cccc(C2=CC(c3ccc(OC)c(OC)c3OC)n3ncnc3N2)c1` (stereo unspecified), the survival is 91%.

`COc1c(Cl)cc(C(=O)Nc2cccc(-c3nc4ccccc4[nH]3)c2)cc1Cl`: the survival was 15% (active).

On to `O=C(CCS(=O)(=O)c1cc(Br)cc2c1N(C(=O)C1CC1)CC2)NCc1ccccc1Cl`, for which the survival is 100%.

Turning to `CC(=O)N1CCc2cc(Br)cc(S(=O)(=O)N3CCN(c4cccc(C)c4)C(C)C3)c21` (stereo unspecified), the survival was 74%.

In the case of `CCOC(=O)c1cccc(NC(=O)C(CC(C)C)N2Cc3ccccc3C2=O)c1` (stereo unspecified), the survival is 128%.

In the case of `COc1ccc2c(CNC3CCC(C)CC3)c(C(=O)O)n(Cc3ccc(F)cc3)c2c1` (stereo unspecified), the survival was 70%.

With `CCOC(=O)C1CCCN(S(=O)(=O)c2ccc(OC)cc2)C1` (stereo unspecified), the survival is 76%.

As for `COc1cc(OC)cc(-c2nc3nc(C)c(CCC(=O)Nc4cc(C)cc(C)c4)c(C)n3n2)c1`, the survival was 69%.

For the compound `Cc1cc(C)c(NC(=O)CSc2ccc(-c3sc(-c4ccccc4)nc3C)nn2)c(C)c1`, the survival was 33%.

Consider `COc1ccc(CCNC(=O)CCn2c(=O)c3cccn3c3ccc(F)cc32)c(OC)c1OC`, for which the survival was 39% (active).

With `Cc1cc2nc(-c3ccc(OCc4ccccc4Cl)cc3)cc(C(F)(F)F)n2n1`, the survival is 25% (active).

Turning to `COc1cccc(NC(=O)/C(C#N)=C\c2cn(Cc3ccc(Cl)cc3)c3ccccc23)c1`, the survival was 77%.

With `COc1ccccc1/C=C/C(=O)Nc1nc2n(n1)C(c1ccc(F)cc1)C=C(c1ccccc1)N2` (stereo unspecified), the survival was 65%.

In the case of `O=C(Nc1ccc(S(=O)(=O)Nc2ncccn2)cc1)c1ccccc1Cl`, the survival is 81%.

For `Cc1cccc(-c2nnn3c2nc(NCc2ccccc2)c2ccccc23)c1`, the survival is 97%.

As to `CC(=O)c1cccc(NC(=O)c2nc(-c3ccc(C)cc3)n3c2CCCCC3)c1`, the survival is 34% (active).

As to `Cc1cccc(CNS(=O)(=O)c2csc(C(N)=O)c2)c1`, the survival was 76%.

For the compound `Cc1cccc(C)c1NC(=O)C(=O)NCC(c1ccc2c(c1)OCO2)N1CCN(C)CC1` (stereo unspecified), the survival was 88%.

`O=C(COc1ccccc1Cl)Nc1ccc(-c2nc3ccccc3s2)cc1`: the survival is 52%.

`CCOc1ccc(NC(=O)CC2C(=O)N(c3cccc(C)c3)C(=O)N2Cc2cccnc2)cc1` (stereo unspecified): the survival was 55%.

On to `COc1ccc(CNC(=O)Cn2c(=O)nc(-c3ccccc3F)c3cc(Cl)ccc32)cc1`, for which the survival was 72%.

As for `O=C(Cc1ccc(Cl)cc1)NCCN1CCOCC1`, the survival was 91%.

Consider `Cc1ccc(NC(=O)C(CC(C)C)N2Cc3ccccc3C2=O)cc1F` (stereo unspecified), for which the survival is -5% (active).

As for `O=C(Nc1cccc(F)c1F)C1CCN(c2ncccn2)CC1`, the survival is 62%.

Regarding `O=C1CC(c2ccccc2)Cc2[nH]c(=O)c(-c3nc(-c4ccc(Cl)cc4)cs3)cc21` (stereo unspecified), the survival is 72%.

As for `COc1ccc(C(=O)Nc2nc3c(s2)Cc2cc(OC)ccc2-3)cc1`, the survival was 55%.

`COc1cccc(C2=CC(c3ccccc3F)n3ncc(C(=O)Nc4ccc(F)cc4)c3N2)c1` (stereo unspecified): the survival was 72%.

In the case of `Cc1ccc(-n2ncc3c(NCC(C)C)ncnc32)c(C)c1`, the survival was 37% (active).

`O=C(CCn1c(=O)c2cccn2c2ccc(F)cc21)NCCc1ccccc1Cl`: the survival is 52%.

For the compound `N#CC(C#N)=C(N)/C(C#N)=C/c1cccs1`, the survival is 81%.

In the case of `CCOc1ccc(CNS(=O)(=O)c2ccc3[nH]c(=O)ccc3c2)cc1`, the survival is 85%.

`CCOc1cc(C2C(C(=O)OC)=C(C)NC3=C2C(=O)c2ccccc23)c(Br)cc1OC` (stereo unspecified): the survival was 52%.

Take `Cc1ccc(CNC(=O)C2CCCN(S(=O)(=O)c3cn(C)cn3)C2)cc1` (stereo unspecified): the survival is 94%.

In the case of `COc1ccc(-c2nc3ccc(NS(C)(=O)=O)cc3o2)cc1`, the survival is 77%.

As for `CCOc1ccc(Nc2nc3c(S(=O)(=O)c4ccc(CC)cc4)nnn3c3ccc(Cl)cc23)cc1`, the survival was 104%.

Turning to `O=C(O)C1C2C=CC(C2)C1C(=O)NCCO` (stereo unspecified), the survival was 82%.

Take `O=C(NCCc1ccc(Cl)cc1)c1ccc2c(c1)N(Cc1cccc(Cl)c1)C(=O)c1ccccc1S2(=O)=O`: the survival was 117%.

On to `COc1ccccc1CN(Cc1ccco1)c1cnc(S(C)(=O)=O)nc1C(=O)Nc1ccccc1Cl`, for which the survival was 46% (active).

As for `CCOc1ccc(CC(=O)Nc2cccc(-c3nc4cccnc4s3)c2C)cc1`, the survival is 90%.

On to `COc1cc(C2c3c(-c4ccccc4O)n[nH]c3C(=O)N2Cc2ccncc2)ccc1O` (stereo unspecified), for which the survival is 90%.

For the compound `CC1CCN(C(=O)CSc2c3c(nc4ccc(Cl)cc24)CCCC3)CC1`, the survival is 0% (active).

As for `CN(C)c1ccc(CNC(=O)c2ccc(NC(=O)c3nsc4ccccc34)cc2)cc1`, the survival was 84%.

Consider `CC(=O)c1ccc(NC(=O)C(Cc2ccccc2)NS(=O)(=O)c2ccc3c(c2)CCC(=O)N3)cc1` (stereo unspecified), for which the survival was 84%.

In the case of `COc1ccc(C)cc1S(=O)(=O)NCC(c1ccc(N(C)C)cc1)N1CCc2ccccc21` (stereo unspecified), the survival is 55%.

On to `CN(C(=S)SCC1=CCS(=O)(=O)C1)C1CCS(=O)(=O)C1` (stereo unspecified), for which the survival was 94%.

`Cc1ccccc1S(=O)(=O)Cc1ccc(C(=O)NCCc2ccccc2)o1`: the survival is 76%.

`CCN(CC)C(=O)c1sc2c(c1C)c(=O)n(-c1ccc(C)c(C)c1)c(=O)n2CC(=O)Nc1ccc(OC)cc1OC`: the survival was 78%.

On to `CCOc1ccc(NC(=O)c2cnn3c2NC(C)=C(C(=O)Nc2ccc(Cl)cc2)C3c2ccc(OC)c(OC)c2)cc1` (stereo unspecified), for which the survival is 59%.

Take `Fc1ccc(-c2ccc(CNCCSc3nnnn3-c3ccccc3)o2)cc1`: the survival is 28% (active).
